Data on 40 sequences can be found in the supplement of paper PMC6555819.

The subject of the first assay is RXRa homodimer (NR concentration 180 nM). The assay is described as follows: PBM binding z-score (relative to random genomic background probes); higher = stronger binding; sequences stand for … in GC…GCGATTGACAGCGTAGAATGAAGG
The essentials: (§1)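 Random background probes are the reference for binding z-scores. These scores derive from regression-normalized fluorescence on custom Agilent 4×180K protein-binding microarrays incubated 1 h with ligand-free nuclear receptor dimers. Binding was detected with antibodies against each partner (one per run).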
As for TTTCAAAGTTCAAAGGTAACGTAAGTATCCACAC, the PBM binding z-score came to 7.2.
CGAACTAGGTCAGTACAGGACAGTGAAGGATGAT returned a PBM binding z-score of 1.3.
Regarding AGGCAAAGTTCAGGACGAGGTAACGTAAAGCACG, the PBM binding z-score came to 3.23.
Consider TTACAAAGGTGAAGGTCGTTGATCCCTCTGTAGA, for which the PBM binding z-score stood at 3.13.
ACTAGTAGTTGAGACGAGGGCAACCGATAGGTTG showed a PBM binding z-score of 0.422.
With TGTATGAGGTTATAAGATCAGGGAACGTTGCAAA, the PBM binding z-score was 1.85.
For CCTAGTTGGGCAAGGTCACACACGCTATAGGTAC, the PBM binding z-score worked out at 4.41.
Still for that read-out and setting: in the case of ACAGACAGGTGTGTGAAGGTAACTCAGCTGGACG it was 0.0111; in that of CAAACTTGGTCAAGAGGTCAAAGTCCGCTTCCCG, 6.1.
In turn, CAAACTAGGTCACTGGAAGGTCAAAGTCCGCATG registered a PBM binding z-score of 5.54.
With GTACCAAGGCGAATAGGTCGTTGATGAGTAGGCG, the PBM binding z-score was determined as 0.543.
In turn, TCTATTACTTGATTAGGGCAACCGAAACAGCGGA returned a PBM binding z-score of 0.781.
In turn, TAGCCTAGGTTAGATCGGGCCAGTATACGCTATA registered a PBM binding z-score of -0.141.
Sequence TCTAGTTGTTCACGGAGGTCACACACGACGGGTA came in with a PBM binding z-score of 4.36.
On the same count and under the same terms, for CGAACGAGAGCATGAGTTGATAGCAAATGCCGAT the value was -0.065.
The same measure, in the same setting: in the case of TTACCAAGGTGAAAGGTCGTTGACGCACGCCTTG it was 6.19.
The sequence GCTGCTAGGTCAACCGATGGTCAGCTAAAGCTCG had a PBM binding z-score of 3.11.
Consider ACTCGGAGGACAAAAGTCAGAGCTACGCCAGTGA, for which the PBM binding z-score was 0.0563.

Another assay relates to THRa:RXRa (NR concentration 90 nM, RXRa partner concentration 90 nM). Described as above. Summed up:
as §1
Sequence TTACGAAGGTGAAGGTCGTTGATCCCTCTGTAGA gave a PBM binding z-score of 1.52.
Consider TAGTCTAGGTCATTCAGGGGCCAGTATAGAAAGC, for which the PBM binding z-score was determined as 3.63.
Take GCTTGTAGATCAAGGTTAAGAAAGACTAAGCTAA: the PBM binding z-score came to 1.14.
With GCTGCTAGGTCAGGTGGGTCAGCTAACGGGTACG, the PBM binding z-score was 2.57.
For GATACAGGGTCAAGGCTAGAGTACGCGTATTGAT, the PBM binding z-score was 3.52.
AACGAAAGGTCGAGGTGAGTATAGAGAAAGGGAA came in with a PBM binding z-score of 2.96.
Take AATACAGGGTAATCGTAGGCCAGAGTACGCACAG: the PBM binding z-score amounted to 1.34.
In turn, TCGAGTAGGTTAGTAGGGGCATTCAGCCAACATA gave a PBM binding z-score of 0.542.
Same read-out and setting: in the case of CCTGCTAGGGCATGGTCAGCTAATCTACAGTATG it was -0.371; in that of ACAGACAGGTGAGTGAAAGTAACTCAGCTGGACG, -0.377; in that of CCTCGGAGGACAGAAGGTCAGGGCTGTCCGCTTT, 2.35.
On to CGTCCAAGGTCAATGCTAGTTCAGTGAAAGCATT, for which the PBM binding z-score is 3.91.
ATCTCTAGGTAAGCCTCAGTTCAGTGAAGAACGC came in with a PBM binding z-score of 0.985.
Consider TCGAGTAGGTTAGTCGGGGCATTCAACCAACATA, for which the PBM binding z-score turned out to be 1.28.
As for CGAACTAGGACAAGGACAGTGAATCTCCGCACGC, the PBM binding z-score came out at 1.8.
The sequence CGTCCAAGGTCAGAGAGGTCAGTGAGTGCCGAGT gave a PBM binding z-score of 4.37.
On the same count and under the same terms, for ACAGACAGGTGCGTGAAGGTAACTCAGCTGGACG the value was -0.227; for GCTCGGAGGACCAGGTCAGAGCTTTGTCCGTAGA, 1.73; for GTACCAAGGTGAATAGGTCGTTGCTGAGTAGGCG, 1.8.
Consider TAGCCTAGGTCAAATCGGGCCAGTATACGCTATA, for which the PBM binding z-score was 4.59.
For the sequence ACTATTAGTTGAAACGAGGGCAACCGATAGGTTG, the PBM binding z-score came to 3.41.
Still for that read-out and setting: in the case of AGAATGAGGTTAAGAGCAGGGAAACAGAATACAT it was 2.19; in that of TTTCAAAGTTCAAAGGTAACGTAAGTATCCACAC, 3.58.
Regarding CGAACTAGGTCAGTACAGGACAGTGAAGGATGAT, the PBM binding z-score was 3.38.
AGGCAAAGTTCAGGACGAGGTAACGTAAAGCACG gave a PBM binding z-score of 3.87.
Sequence TTACAAAGGTGAAGGTCGTTGATCCCTCTGTAGA showed a PBM binding z-score of 2.1.
Turning to ACTAGTAGTTGAGACGAGGGCAACCGATAGGTTG, the PBM binding z-score came out at 2.71.
As for TGTATGAGGTTATAAGATCAGGGAACGTTGCAAA, the PBM binding z-score is 2.08.
As for CCTAGTTGGGCAAGGTCACACACGCTATAGGTAC, the PBM binding z-score was found to be 3.79.
For the sequence ACAGACAGGTGTGTGAAGGTAACTCAGCTGGACG, the PBM binding z-score was -0.0622.
Turning to CAAACTTGGTCAAGAGGTCAAAGTCCGCTTCCCG, the PBM binding z-score came to 3.78.
As to CAAACTAGGTCACTGGAAGGTCAAAGTCCGCATG, the PBM binding z-score was 4.3.
As for GTACCAAGGCGAATAGGTCGTTGATGAGTAGGCG, the PBM binding z-score turned out to be 0.0285.
TCTATTACTTGATTAGGGCAACCGAAACAGCGGA registered a PBM binding z-score of 0.792.
As for TAGCCTAGGTTAGATCGGGCCAGTATACGCTATA, the PBM binding z-score was 2.61.
With TCTAGTTGTTCACGGAGGTCACACACGACGGGTA, the PBM binding z-score amounted to 3.39.
CGAACGAGAGCATGAGTTGATAGCAAATGCCGAT displayed a PBM binding z-score of -0.724.
TTACCAAGGTGAAAGGTCGTTGACGCACGCCTTG came in with a PBM binding z-score of 3.34.
Turning to GCTGCTAGGTCAACCGATGGTCAGCTAAAGCTCG, the PBM binding z-score is 2.71.
Sequence ACTCGGAGGACAAAAGTCAGAGCTACGCCAGTGA yielded a PBM binding z-score of 0.186.

For another assay, the system named is THRa homodimer (NR concentration 90 nM). Described as above. The essentials:
as §1
On to TTACGAAGGTGAAGGTCGTTGATCCCTCTGTAGA, for which the PBM binding z-score amounted to 0.135.
TAGTCTAGGTCATTCAGGGGCCAGTATAGAAAGC gave a PBM binding z-score of 1.42.
Still for that read-out and setting: for GCTTGTAGATCAAGGTTAAGAAAGACTAAGCTAA the value was -0.422.
GCTGCTAGGTCAGGTGGGTCAGCTAACGGGTACG showed a PBM binding z-score of 0.719.
Consider GATACAGGGTCAAGGCTAGAGTACGCGTATTGAT, for which the PBM binding z-score came out at 1.23.
AACGAAAGGTCGAGGTGAGTATAGAGAAAGGGAA displayed a PBM binding z-score of 0.451.
AATACAGGGTAATCGTAGGCCAGAGTACGCACAG registered a PBM binding z-score of -0.13.
In turn, TCGAGTAGGTTAGTAGGGGCATTCAGCCAACATA returned a PBM binding z-score of 0.108.
In the case of CCTGCTAGGGCATGGTCAGCTAATCTACAGTATG, the PBM binding z-score is -0.949.
For ACAGACAGGTGAGTGAAAGTAACTCAGCTGGACG, the PBM binding z-score is -0.737.
For CCTCGGAGGACAGAAGGTCAGGGCTGTCCGCTTT, the PBM binding z-score was determined as 0.202.
As for CGTCCAAGGTCAATGCTAGTTCAGTGAAAGCATT, the PBM binding z-score amounted to 2.17.
ATCTCTAGGTAAGCCTCAGTTCAGTGAAGAACGC had a PBM binding z-score of 1.15.
On the same count and under the same terms, in the case of TCGAGTAGGTTAGTCGGGGCATTCAACCAACATA it was 0.217; in that of CGAACTAGGACAAGGACAGTGAATCTCCGCACGC, 1.32; in that of CGTCCAAGGTCAGAGAGGTCAGTGAGTGCCGAGT, 3.07.
ACAGACAGGTGCGTGAAGGTAACTCAGCTGGACG registered a PBM binding z-score of -0.945.
GCTCGGAGGACCAGGTCAGAGCTTTGTCCGTAGA registered a PBM binding z-score of 0.402.
The sequence GTACCAAGGTGAATAGGTCGTTGCTGAGTAGGCG displayed a PBM binding z-score of 0.155.
TAGCCTAGGTCAAATCGGGCCAGTATACGCTATA yielded a PBM binding z-score of 0.89.
The sequence ACTATTAGTTGAAACGAGGGCAACCGATAGGTTG displayed a PBM binding z-score of 0.358.
Turning to AGAATGAGGTTAAGAGCAGGGAAACAGAATACAT, the PBM binding z-score is 0.347.
The sequence TTTCAAAGTTCAAAGGTAACGTAAGTATCCACAC came in with a PBM binding z-score of 0.252.
CGAACTAGGTCAGTACAGGACAGTGAAGGATGAT had a PBM binding z-score of 0.28.
AGGCAAAGTTCAGGACGAGGTAACGTAAAGCACG displayed a PBM binding z-score of 1.95.
On the same count and under the same terms, in the case of TTACAAAGGTGAAGGTCGTTGATCCCTCTGTAGA it was 0.228; in that of ACTAGTAGTTGAGACGAGGGCAACCGATAGGTTG, -0.0205; in that of TGTATGAGGTTATAAGATCAGGGAACGTTGCAAA, 0.546.
On the same count and under the same terms, in the case of CCTAGTTGGGCAAGGTCACACACGCTATAGGTAC it was 3.23; in that of ACAGACAGGTGTGTGAAGGTAACTCAGCTGGACG, -0.902.
In turn, CAAACTTGGTCAAGAGGTCAAAGTCCGCTTCCCG showed a PBM binding z-score of 1.66.
CAAACTAGGTCACTGGAAGGTCAAAGTCCGCATG: the PBM binding z-score was determined as 2.43.
Consider GTACCAAGGCGAATAGGTCGTTGATGAGTAGGCG, for which the PBM binding z-score was -0.524.
As to TCTATTACTTGATTAGGGCAACCGAAACAGCGGA, the PBM binding z-score worked out at 0.73.
Turning to TAGCCTAGGTTAGATCGGGCCAGTATACGCTATA, the PBM binding z-score was -0.725.
For TCTAGTTGTTCACGGAGGTCACACACGACGGGTA, the PBM binding z-score was 2.47.
On to CGAACGAGAGCATGAGTTGATAGCAAATGCCGAT, for which the PBM binding z-score is -1.07.
Still for that read-out and setting: for TTACCAAGGTGAAAGGTCGTTGACGCACGCCTTG the value was 0.822; for GCTGCTAGGTCAACCGATGGTCAGCTAAAGCTCG, 0.689.
ACTCGGAGGACAAAAGTCAGAGCTACGCCAGTGA yielded a PBM binding z-score of -0.517.
